PubChem BioAssay (Tox21)
Active and inactive are the calls of the source. Calls follow the shape of the dose curve; as a rule, active = well fitted curve in the direction sought with a large enough effect in the repeat runs; inconclusive = weak or mixed curves; inactive = flat fitted curve, though single readings scatter.

experiment: qHTS assay to test for compound auto fluorescence at 590 nm (red) in HEK293 cells (AID 720679); details: red autofluorescence 540/590 nm; series mostly up to 91.3 µM; fluorescence, % of fluorescent control: at the top concentration
Source text: National Center for Advancing Translational Sciences [NCATS]
NIH Chemical Genomics Center [NCGC]
U.S. Environmental Protection Agency [EPA]
National Institutes of Environmental Health Sciences [NIEHS]
National Toxicology Program [NTP]
U.S. Food and Drug Administration [FDA]
Compound auto fluorescence often interferes with screening of the compound library against various biological targets and signaling pathways. Some of these compounds may have fluorophoric properties. Such properties may interfere with the assay outputs resulting in false positives and/or negatives. To decrease such complications and ensure the compound activities are relevant in terms of biological response, the Tox21 10K compound library was screened for auto fluorescence.
From the fluorophores used as reporter signals in our screening assays, the auto fluorescence equivalencies of compounds against three fluorophores have been evaluated: Triamterene, Fluorescein and Rose Bengal sodium for blue, green and red fluorescence, respectively. The fluorescence intensities were measured using Excitation/Emission wavelengths at 405/460nm, 485/535nm and 540/590nm for blue, green and red labels, respectively. This assay includes the red fluorescence data.
Tox21 Assay Protocol Summary:
2,000 HEK293 cells in 5 uL of culture medium containing 10% dialyzed FBS per well were dispensed into black wall/clear bottom 1536-well plates using a Multidrop Combi Dispenser (Thermo Scientific). The assay plates were incubated for 4-5 hr at 37C to allow cell attachment to the well bottom, followed by the transfer of 23 nL compound or DMSO vehicle by a pintool work station (Kalypsys, San Diego, CA). After the assay plates were incubated overnight at 37C and 5% CO2, fluorescence intensities in the assay plates were measured by an Envision (PerkinElmer, Shelton, CT) plate reader using three labels for measuring blue, green and red fluorescence at […] 460, 535 and 590nm respectively.
% is scaled to controls: 0 for no effect and ±100 for the full control effect.

| Structure (SMILES) | fluorescence, % of fluorescent control | outcome |
| --- | --- | --- |
| NNc1nnc(NN)c2ccccc12 | -1.08% [at 46 µM] (inactive) |  |
| CO[C@@H]1[C@@H](OC(N)=O)[C@@H](O)[C@H](Oc2ccc3c(O)c(NC(=O)c4ccc(O)c(CC=C(C)C)c4)c(=O)oc3c2C)OC1(C)C | 0.173% [at 18.6 µM] (inactive) |  |
| O=C(O)Cc1cn(-c2ccccc2)nc1-c1ccc(Cl)cc1 | -0.0256% [at 46 µM] (inactive) |  |
| Cc1cc2cc3c(C)cc(=O)oc3c(C)c2o1 | 0.0391% [at 18.6 µM] (inactive) |  |
| c1ccc2nccnc2c1 | 0.0832% [at 95.7 µM] (inactive) |  |
| O=S(=O)(O)c1ccc2cc(O)c(S(=O)(=O)O)cc2c1 | 0.214% (inactive) |  |
| CCC(CC)CO | -0.124% (inactive) |  |
| COc1cc(NS(=O)(=O)c2ccc(N)cc2)nc(OC)n1 | -0.0598% [at 18.6 µM] (inactive) |  |
| C=C(C)C1CCC(C)(O)CC1 (stereo not given) | 0.104% (inactive) |  |
| C[C@H](CCC(=O)O)[C@H]1CC[C@H]2[C@@H]3C(=O)C[C@@H]4CC(=O)CC[C@]4(C)[C@H]3CC(=O)[C@]12C | 0.247% [at 46 µM] (inactive) |  |
| COc1ccc(C2CNC(=O)C2)cc1OC1CCCC1 (stereo not given) | -0.255% [at 18.6 µM] (inactive) |  |
| Cc1ccc(S(=O)(=O)O)c(C)c1 | -0.0572% (inactive) |  |
| Nc1nnc(-c2cccc(Cl)c2Cl)c(N)n1 | -0.158% [at 46 µM] (inactive) |  |
| Cc1cc(Cl)c(C)cc1Cl | 0.16% (inactive) |  |
| CC(C)NCC(O)COc1cccc2[nH]ccc12 (stereo not given) | 0.0147% [at 46 µM] (inactive) |  |
| Cc1cccc(C)c1NC(=O)c1ccccc1C(=O)O | -0.189% [at 46 µM] (inactive) |  |
| CC(=O)/C=C/C1C(C)=CCC(C)C1(C)C (stereo not given) | -0.483% (inactive) |  |
| COc1nccnc1NS(=O)(=O)c1ccc(N)cc1 | -0.133% [at 46 µM] (inactive) |  |
| OCCCCC(O)CO (stereo not given) | -0.0227% (inactive) |  |
| CCc1ccc(C=O)cc1 | 0.0158% (inactive) |  |

| Structure (SMILES) | fluorescence, % of fluorescent control | outcome |
| --- | --- | --- |
| N[C@@H](CCC(=O)Nc1ccc([N+](=O)[O-])cc1)C(=O)O | -0.343% (inactive) |  |
| Oc1cn2c(n1)Nc1ccc(Cl)c(Cl)c1C2 |  | inactive |
| CNS(=O)(=O)CCc1ccc2[nH]cc(C3CCN(C)CC3)c2c1 | -0.182% [at 46 µM] (inactive) |  |
| Nc1ccc(S(=O)(=O)Nc2ccc(Cl)nn2)cc1 |  | inactive |
| CC1=C(C(=O)O)N2C(=O)[C@@H](NC(=O)[C@H](N)c3ccc(O)cc3)[C@H]2SC1 | -0.165% [at 18.6 µM] (inactive) |  |
| Cc1ccc2c(c1)OCC(=O)CO2 | -0.119% (inactive) |  |
| COC(=O)CCCCCCCC(=O)OC | -0.0845% (inactive) |  |
| OC[C@H](Cc1cccc(O)c1)[C@H](CO)Cc1cccc(O)c1 | -0.0688% [at 95.7 µM] (inactive) |  |
| C#CC(C)N(C)C(=O)Nc1ccc(Cl)cc1 (stereo not given) | -0.101% (inactive) |  |
| CCCCCCCCCC(C)=O | 0.29% [at 95.7 µM] (inactive) |  |
| CCCCCCN | 0.298% (inactive) |  |
| CC(C)C(=O)OCCc1ccccc1 | -0.177% (inactive) |  |
| CCOC(=O)/C=C/c1ccccc1 | -0.0738% (inactive) |  |
| NC(CO)C(=O)NNCc1ccc(O)c(O)c1O (stereo not given) | -0.479% [at 46 µM] (inactive) |  |
| N[C@@H](COP(=O)(O)O)C(=O)O | 0.0063% [at 46 µM] (inactive) |  |
| O=C(O)c1cc(Br)c(O)c(Br)c1 | -0.0043% (inactive) |  |
| CC(C)(C)OC(=O)c1ccc(O)cc1 | -0.58% (inactive) |  |
| CC(C)CC(=O)O | 0.116% (inactive) |  |
| O=C(O)Cc1ccc(Cl)cc1Cl | 0.195% (inactive) |  |
| O=C1CCCC(=O)O1 | -0.209% (inactive) |  |
